The source of these data is PubChem BioAssay (NCI).

Each structure is given as a SMILES string. This is part of a sample that, as a whole, favours compounds with a hit. Of some 83,000 tested, about 20% had one in any assay.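 For each line, cells grew in 96-well plates with the test compound present at a single concentration for 48 hours.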 A number with no mark means an inactive call. Active and inactive are the calls of the source. Rule for the calls: active = growth percent below 10; inactive = the rest.

The first assay concerns NCI-H226 lung. In words: NCI-60 one-dose screen, 48 h (100 = growth as untreated, 0 = no growth, -100 = all killed). Conditions: 10 µM unless noted.
`C[N+]1(C)C2CC[C@@H]1CC(OC(=O)C(O)c1ccccc1)C2` (some centres undefined): the growth was 84.7%.

With `CC(C)Sc1nc(-c2ccc(Br)cc2)c(C#N)c(N2CCCCC2)n1`, the growth was 100%.

Turning to `CCOC(=O)c1sc(NC(=O)COc2cccc(/C=C3\CCc4cc(OC)ccc4C3=O)c2)nc1C`, the growth was 85.2%.

Turning to `Nc1ccc(Oc2c(F)c(F)c(Oc3ccc(N)cc3)c(F)c2F)cc1`, the growth was 104%.

On to `CC12CCC3C(=CCc4cc(O)ccc43)C1CCC2=O` (centres undefined), for which the growth was 102%.

`COc1cccc(C2=NN(C(C)=O)C(c3cc(OC)c(OC)c(OC)c3)C2)c1` (centres undefined): the growth is 90.1%.

Turning to `Cc1ccc(S(=O)(=O)NCCN2c3nc4ccccc4cc3Sc3cc4ccccc4nc32)cc1`, the growth is 65.6%.

On to `COc1cc(-c2nc3nc4sc(C)c(C)c4c(=O)n3[nH]2)cc(OC)c1OC`, for which the growth was 112%.

For the molecule `O=C(CNc1ccc2c(c1)C(=O)c1ccccc1C2=O)Nc1ccc2c(c1)C(=O)c1ccccc1C2=O`, the growth is -62% (active).

As for `CC(C)=CCNc1ncnc2c1ncn2C1OC(COP(=O)(O)O)C(O)C1O` (centres undefined), the growth is 45.7%.

As to `CCCCc1ccc(C(N)=O)nc1`, the growth was 86.5%.

In the case of `Oc1ccccc1/C=N/N1CCCCCC1`, the growth was 91.5%.

As for `CCOc1nc(-c2ccco2)n2nc(-c3ccco3)cc2n1`, the growth is 92.4%.

For `Cc1onc(-c2ccccc2Cl)c1C(=O)N[C@@H]1C(=O)N2[C@@H]1SC(C)(C)[C@@H]2C(=O)O`, the growth is 99.2%.

With `O=C(Nc1ccccc1)P(=O)(O)c1ccccc1`, the growth is 91.2%.

For `CC(C)CC1NC(=O)C(CCCN)NC(=O)C(C(C)C)NC(=O)C2CCCN2C(=O)C(Cc2ccccc2)NC(=O)C(CC(C)C)NC(=O)C(CCCN)NC(=O)C(C(C)C)NC(=O)C2CCCN2C(=O)C(Cc2ccccc2)NC1=O` (centres undefined), the growth is -59.7% (active).

As for `Cc1nn(-c2nc3ccccc3s2)c(C)c1Oc1ccccc1O`, the growth was 80.5%.

On to `O=C(/C=C/c1ccc([N+](=O)[O-])cc1)c1ccc2c3c(cccc13)CC2`, for which the growth is 66.9%.

Turning to `O=C(N/N=C/c1cccc([N+](=O)[O-])c1)c1ccc(Br)o1`, the growth was 109%.

On to `CCN(Cc1cccc(S(=O)(=O)[O-])c1)c1ccc(C(=C2C=CC(=[N+](CC)Cc3cccc(S(=O)(=O)O)c3)C=C2)c2ccccc2S(=O)(=O)O)cc1`, for which the growth is 93.8%.

On to `c1ccc2nc(N/N=C3\CCCCC3C3CCCCC3)ccc2c1` (centres undefined), for which the growth is 53.8%.

As to `COc1ccc2nc(N/N=C(\C)c3ccccn3)cc(C)c2c1`, the growth was -49.5% (active).

For the molecule `O=C(c1ccc(Cl)cc1)c1ccc(Cl)cc1`, the growth is 100%.

Take `C[C@]12CC[C@H](O)CC1=CC[C@@H]1[C@@H]2CC[C@]2(C)C(c3cccnc3)=CC[C@@H]12`: the growth is 58.5%.

In the case of `Cc1cc(C)c(C(=O)c2cccs2)c(C)c1`, the growth is 99.8%.

For another assay, the system named is NCI-H322M lung. The assay is described as above. Conditions: 10 µM unless noted.
Consider `Cc1ccc(/C=C/C(=O)c2ccc(F)cc2)s1`, for which the growth is 94.2%.

For the molecule `O=C1Nc2ccc(Cl)cc2/C1=C/c1cccs1`, the growth is 90.5%.

In the case of `N=C1c2nc3n(c2C(=O)c2nc4n(c21)CCCCC4)CCCCC3`, the growth is 110%.

Regarding `O=C(c1ccccc1)c1ccc(Oc2ccc([N+](=O)[O-])cc2[N+](=O)[O-])cc1`, the growth is 109%.

Consider `CC[C@H]1CN2CCc3cc(OC)c(OC)cc3C2C[C@@H]1CC1NCCc2cc(OC)c(OC)cc21` (some centres undefined), for which the growth is -23.2% (active).

With `O=C(/C=C/c1cccc(O)c1)c1cccc(-n2cc(-c3ccccc3)[nH]c2=O)c1`, the growth was 21.4%.

`CCOC(=O)Nc1cc(-c2ccc(C)c(NS(C)(=O)=O)c2)nn2c(C)nnc12`: the growth was 2.04% (active).

Turning to `C1CCC(C(CC2CCCCN2)C2CCCCC2)CC1` (centres undefined), the growth was 49.8%.

Consider `C[C@H]1c2cccc(O)c2C(O)=C2C(=O)[C@]3(O)C(O)=C(C(N)=O)C(=O)[C@@H](N(C)C)[C@@H]3[C@@H](O)[C@@H]21`, for which the growth is 44.2%.

On to `COc1ccc(C(=O)COc2cccc(/C=C3\COc4ccc5ccccc5c4C3=O)c2)cc1`, for which the growth is 147%.

With `CN1CCC[C@@H]1CCO[C@](C)(c1ccccc1)c1ccc(Cl)cc1`, the growth is 78.4%.

Take `C=CCNC(=O)/C(=C/c1cccc([N+](=O)[O-])c1)NC(=O)c1ccccc1`: the growth is 107%.

As to `CCc1ccc(-c2nc(SCC(=O)NC3CCCCC3)n[nH]2)cc1`, the growth is 78.4%.

As for `Cc1cc2ccccn2c1C(=O)c1ccc(C(=O)c2ccccc2)cc1`, the growth was 90.1%.

Turning to `C[N+]1(C)C2CC[C@@H]1CC(OC(=O)C(O)c1ccccc1)C2` (some centres undefined), the growth was 97.8%.

With `CC(C)Sc1nc(-c2ccc(Br)cc2)c(C#N)c(N2CCCCC2)n1`, the growth is 93.7%.

For `CCOC(=O)c1sc(NC(=O)COc2cccc(/C=C3\CCc4cc(OC)ccc4C3=O)c2)nc1C`, the growth was 99.8%.

As for `Nc1ccc(Oc2c(F)c(F)c(Oc3ccc(N)cc3)c(F)c2F)cc1`, the growth is -4.94% (active).

As for `CC12CCC3C(=CCc4cc(O)ccc43)C1CCC2=O` (centres undefined), the growth was 94.9%.

For `COc1cccc(C2=NN(C(C)=O)C(c3cc(OC)c(OC)c(OC)c3)C2)c1` (centres undefined), the growth was 77%.

`Cc1ccc(S(=O)(=O)NCCN2c3nc4ccccc4cc3Sc3cc4ccccc4nc32)cc1`: the growth was 91.7%.

Turning to `COc1cc(-c2nc3nc4sc(C)c(C)c4c(=O)n3[nH]2)cc(OC)c1OC`, the growth was 93%.

For the molecule `O=C(CNc1ccc2c(c1)C(=O)c1ccccc1C2=O)Nc1ccc2c(c1)C(=O)c1ccccc1C2=O`, the growth is -95.2% (active).

Consider `CC(C)=CCNc1ncnc2c1ncn2C1OC(COP(=O)(O)O)C(O)C1O` (centres undefined), for which the growth was 41.1%.

`CCCCc1ccc(C(N)=O)nc1`: the growth is 103%.

Take `Oc1ccccc1/C=N/N1CCCCCC1`: the growth is 108%.

In the case of `CCOc1nc(-c2ccco2)n2nc(-c3ccco3)cc2n1`, the growth is 116%.

For the molecule `Cc1onc(-c2ccccc2Cl)c1C(=O)N[C@@H]1C(=O)N2[C@@H]1SC(C)(C)[C@@H]2C(=O)O`, the growth was 104%.

On to `O=C(Nc1ccccc1)P(=O)(O)c1ccccc1`, for which the growth was 119%.

On to `CC(C)CC1NC(=O)C(CCCN)NC(=O)C(C(C)C)NC(=O)C2CCCN2C(=O)C(Cc2ccccc2)NC(=O)C(CC(C)C)NC(=O)C(CCCN)NC(=O)C(C(C)C)NC(=O)C2CCCN2C(=O)C(Cc2ccccc2)NC1=O` (centres undefined), for which the growth is -65.5% (active).

In the case of `Cc1nn(-c2nc3ccccc3s2)c(C)c1Oc1ccccc1O`, the growth was 101%.

Turning to `O=C(/C=C/c1ccc([N+](=O)[O-])cc1)c1ccc2c3c(cccc13)CC2`, the growth was 78.4%.

On to `O=C(N/N=C/c1cccc([N+](=O)[O-])c1)c1ccc(Br)o1`, for which the growth is 105%.

As for `CCN(Cc1cccc(S(=O)(=O)[O-])c1)c1ccc(C(=C2C=CC(=[N+](CC)Cc3cccc(S(=O)(=O)O)c3)C=C2)c2ccccc2S(=O)(=O)O)cc1`, the growth was 98.1%.

Regarding `c1ccc2nc(N/N=C3\CCCCC3C3CCCCC3)ccc2c1` (centres undefined), the growth was 64.5%.

With `COc1ccc2nc(N/N=C(\C)c3ccccn3)cc(C)c2c1`, the growth was 8.51% (active).

Turning to `O=C(c1ccc(Cl)cc1)c1ccc(Cl)cc1`, the growth was 115%.

For the molecule `C[C@]12CC[C@H](O)CC1=CC[C@@H]1[C@@H]2CC[C@]2(C)C(c3cccnc3)=CC[C@@H]12`, the growth is 84.1%.

With `Cc1cc(C)c(C(=O)c2cccs2)c(C)c1`, the growth is 106%.
